Experimental data published in PubChem BioAssay (NCI).
Compounds without any hit were thinned out: in the full panel of roughly 83,000, 20% have a hit.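 Testing used 96-well plates and a 48-hour single-concentration exposure. Example: -40 means 40% of the starting cells died.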 Unmarked numbers belong to inactive results. The source made the active and inactive calls. How the source made its calls: active means growth percent below 10; inactive means the rest.

Legend:
Test in all cases: NCI-60 one-dose screen, 48 h (100 = growth as untreated, 0 = no growth, -100 = all killed)
Conditions in all cases: 10 µM unless noted
[1] = test system: SK-MEL-2 melanoma
[2] = test system: EKVX NSCLC
[3] = test system: SN12C renal
[4] = test system: UO-31 renal
[5] = test system: TK-10 renal
[6] = test system: ACHN renal
[7] = test system: CAKI-1 renal
[8] = test system: A498 renal
[9] = test system: CCRF-CEM leukemia
[10] = test system: MOLT-4 leukemia
[11] = test system: SR leukemia
[12] = test system: RPMI-8226 leukemia
[13] = test system: OVCAR-8 ovarian
[14] = test system: OVCAR-5 ovarian
[15] = test system: OVCAR-4 ovarian
[16] = test system: SK-OV-3 ovarian
[17] = test system: IGROV1 ovarian
[18] = test system: OVCAR-3 ovarian
[19] = test system: HS 578T breast
[20] = test system: NCI/ADR-RES ovarian

Row | SMILES | growth [1] | growth [2] | growth [3] | growth [4] | growth [5] | growth [6] | growth [7] | growth [8] | growth [9] | growth [10] | growth [11] | growth [12] | growth [13] | growth [14] | growth [15] | growth [16] | growth [17] | growth [18] | growth [19] | growth [20]
1 | COc1ccc(/C(C)=C(/c2ccc(OCCCN(C)C)cc2)c2ccc(OC(=O)c3ccccc3)cc2)cc1 | 90.9% | 74.5% | 79.1% | 45.1% | 87.8% | 111% | 89.7% | 91.5% | 64.3% | 54.2% | 9.15% (active) | 62.6% | 91.6% | 88.1% | 99.8% | 90.8% | 93.6% | 69.5% | 55.4% | 86.4%
2 | CCN1C(=O)N(CC)C2C1NN=c1s/c(=C3\C(=O)N(CC(C)C)c4ccccc43)c(=O)n12 (centres undefined) | 56% | 53.7% | 27.5% | 32.1% | 70.2% | 31% | 31.6% | 9.64% (active) | 11.6% | 19.6% | 17.7% | 17.5% | 9.28% (active) | 30.3% | 44.6% | 45.1% | 19% | 5.65% (active) | 18% | 5.71% (active)
3 | O=C(Nc1ccccc1N1CCCC1=O)c1oc2ccc(F)cc2c1-c1cnn(-c2ccccc2)c1 | 72.8% [50 µM] | 58.3% [50 µM] | 48.5% [50 µM] | 9.1% [50 µM] (active) | 95.4% [50 µM] | 46% [50 µM] | 35.7% [50 µM] | 29.2% [50 µM] | 56.6% [50 µM] | 37% [50 µM] | 61.6% [50 µM] | 32.3% [50 µM] | 20.5% [50 µM] | 87.8% [50 µM] | 57.6% [50 µM] | 56.5% [50 µM] | 65.7% [50 µM] |  | 41.4% [50 µM] | 
4 | COc1cc(/C=C/C(=O)c2ccc(-n3cc(CN4CCN(c5cc6c(cc5F)c(=O)c(C(=O)O)cn6C5CC5)CC4)nn3)cc2)ccc1O | 93% | 85% | 37.6% | 52.6% | 84.9% | 77.7% | 52.5% | 70.8% | 29.9% | 68.2% | 14.1% | -14.6% (active) | 42.7% | 84.7% | 62.9% | 72.3% | 51.8% | 57.3% | 73.7% | 94.2%
5 | Cc1ccc(C(=O)Nc2cccc(C#Cc3cccc4[nH]nc(N)c34)c2)cc1C(F)(F)F | 29.2% | 92.4% | 65.2% | 36.7% | 86.6% | 44.7% | 120% | 81.2% | 52.9% | 45% | 69.3% | 66.9% | 72.1% | 59.9% | 66.6% | 84.3% | 17.9% | 82.7% | 47.4% | 74.1%
6 | CCOC(=O)C#Cc1c(C(=O)OCC)nnn1Cc1ccc(C(F)(F)F)cc1 | 97.1% | 93.6% | 57.7% | 1.49% (active) | 8.7% (active) | -25.4% (active) | 0.164% (active) | 104% | 8.84% (active) | 25.1% | -1.42% (active) | 7.43% (active) | 69% | 91.2% | 67.1% | 99.7% | 81.8% | 13.6% | 113% | 97.1%
7 | Cn1ccc(=O)nc1 | 12.7% | 130% | 81.5% | 73.4% | 94.9% | -4.04% (active) | 73.4% | 98.1% | 86.7% | 74.6% | 68.7% | 101% | 78.7% | 74.5% | 76.1% | 93% | 79% | 115% | 132% | 93.4%
8 | COc1ccc(-c2nc(/C=C3\C(=O)N(C)c4ccccc43)c3ccccn23)cc1 | 83.7% | 113% | 82.3% | 69.3% | 60.1% | 64.5% | 94.1% | 103% | 71.7% | 95.7% | -7.02% (active) | 104% | 58.6% | 85.5% | 47.2% | 66.8% |  | 94.3% | 41.3% | 77.6%
9 | CCOC(=O)c1c(C)nc2ccccc2c1/C=C/c1cccs1 | 63.6% | 67.6% | 78.4% | 63.6% | 90.2% | 76.5% | 63% | 84.5% | 76.4% | 49.4% | 68.6% | 50.7% | 74.8% | 87.8% | 40.4% | 75.9% | 72.1% |  | 98.9% | 43.5%
10 | C#CCOc1cccc(-c2ncnc3cc(NC(=O)C=C)ccc23)c1 | 46.7% | 72.2% | 15% | 15% | 13.8% | 25.5% | 15.9% | 44.5% | 8.7% (active) | 30.8% | 5.05% (active) | 21.1% | 38.3% | 38.5% | 70.9% | 79.9% |  | 28.6% | 24.6% | 53.5%
11 | COc1ccc2c(c1)c(/C(O)=C1\COC(=O)C1=O)cn2Cc1ccc(F)cc1 | 85.5% | 106% | 92.9% | 72.9% | 119% | 103% | 125% | 91.5% | 76.7% | 112% | 136% | 72.1% | 111% | 98% | 97.1% | 110% | 44% |  | 109% | 107%
12 | O=C(Cc1ccccc1)Nc1cccc(N=Cc2ccccc2O)c1 | 116% | 104% | 96.6% | 77.6% | 103% | 110% | 80.8% | 115% | 106% | 101% | 117% | 113% | 98% | 114% | 102% | 106% |  | 93.2% | 108% | 105%
13 | CCN1CCN(CC(=O)Nc2ccc(-c3cn4c(n3)sc3cc(Oc5ccnc(C(=O)NC)c5)ccc34)cc2)CC1 | 42.5% | 100% | 85.9% | 60.1% | 89.5% | 73.2% | 67.4% | 81.8% | 44.9% | 60.6% | -16.9% (active) | 59.2% | 92.4% | 91.2% | 87.5% | 44.8% | 84.8% |  | 94% | 89%
14 | O=C(/C=C/c1ccc(Cl)cc1)c1cccc(OCCCOc2cccc(C(=O)/C=C/c3ccc(Cl)cc3)c2)c1 | 107% | 107% | 103% | 86.1% | 95.6% | 99.6% | 95.4% | 94.9% | 92.9% | 93.3% | 32.8% | -8.57% (active) | 99.3% | 113% | 91.7% | 100% | 108% |  | 106% | 105%
15 | C=C(CNCCO)[C@@H]1CC[C@]2(CO)CC[C@]3(C)[C@H](CC[C@@H]4[C@@]5(C)CCC(N)C(C)(C)[C@@H]5CC[C@]43C)[C@@H]12 (some centres undefined) | -29.2% (active) | 72% | 71.7% | 81.7% | 68.9% | 97.5% | 54.1% | 81.7% | 1.11% (active) | 8.81% (active) | -23.1% (active) | -35.3% (active) | 36.8% | 81.6% | 64.6% | 95.2% |  | 69.4% | 51% | 94.8%
16 | CN1CCN(Cc2ccc(NC(=O)c3cncc(C#Cc4cnc5ccc(Cl)nn45)c3)cc2C(F)(F)F)CC1 | -46.1% (active) | -22% (active) | 0.38% (active) | -11.5% (active) | 5.85% (active) | 1.09% (active) | -13.6% (active) | -8.2% (active) | 2.17% (active) | 3.14% (active) | -2.72% (active) | -25.6% (active) | 8.97% (active) | -4.08% (active) | -4.08% (active) | 12.3% |  | -5.42% (active) | -14.6% (active) | 2.61% (active)
